According to PubChem BioAssay AID588726 (The Scripps Research Institute Molecular Screening Center, 2011):
Screen size: about 360,000 compounds; about 8,200 (2.3%) were called active. Many of the other results were omitted from the sample, so actives are more common in it than they were. Values without a mark were called inactive. Cut-off read from the data, not from the text of the source: active = inhibition above about 27%; inactive = the rest.

molecular target: Fructose-bisphosphate aldolase (Mycobacterium tuberculosis (strain ATCC 25618 / H37Rv)) (UniProt P9WQA3); test: M. tuberculosis aldolase activity blockers – biochemical, fluorescence, strain H37Rv, primary screen (AID 588726);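 note: 0% = vehicle and 100% = reference inhibitor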; conditions: purified M. tuberculosis FBA, fluorescence read-out, at 1 µM, hits give high values
Sequence (P9WQA3 whole entry, looked up): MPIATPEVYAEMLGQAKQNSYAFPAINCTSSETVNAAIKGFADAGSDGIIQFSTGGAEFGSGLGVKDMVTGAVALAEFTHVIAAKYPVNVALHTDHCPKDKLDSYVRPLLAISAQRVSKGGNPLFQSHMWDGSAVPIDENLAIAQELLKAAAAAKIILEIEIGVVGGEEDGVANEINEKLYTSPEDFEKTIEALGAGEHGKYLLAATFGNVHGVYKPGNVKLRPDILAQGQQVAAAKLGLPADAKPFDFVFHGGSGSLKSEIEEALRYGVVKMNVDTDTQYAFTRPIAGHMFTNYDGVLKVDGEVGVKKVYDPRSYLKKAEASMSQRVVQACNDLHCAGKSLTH

Row | SMILES | inhibition
1 | Cc1cc(NC(C)C)n2c(nc3ccccc32)c1C#N | 41.7% (active)
2 | O=C(O)CSc1ccc(S(=O)(=O)N2CCCC2)cn1 | -0.83%
3 | N#CC(C#N)=CN=c1ccn(Cc2ccc(Cl)cc2Cl)cc1 | -0.58%
4 | O=C(CNC(=O)OCc1ccccc1)NC1CCCCNC1=O (stereo not drawn) | 0.55%
5 | Nn1c(Cc2cccc3ccccc23)nnc1SCC(=O)N1CC(=O)Nc2ccccc21 | 1.67%
6 | COc1cccc2cc(C(=O)N3CCN(C(=O)c4ccccc4)CC3)c(=O)oc12 | -2.27%
7 | COc1ccc2[nH]c3c(=O)n(Cc4ccco4)cnc3c2c1 | 97.5% (active)
8 | CCO[C@@H]1OC(C(=O)NC2CC2)=C[C@H](C)[C@H]1CCCO | -0.48%
9 | COc1ccc2[nH]c3c(C)c4cc[n+](C)cc4c(C)c3c2c1 | -3.24%
10 | O=C(Nn1c(-c2ccc(Cl)cc2)nc2ccccc2c1=O)c1cccnc1Cl | 15%
11 | Cc1ccc(-c2cn3cc(C)ccc3n2)cc1 | 56% (active)
12 | CCc1nc2c(OCC(N)=O)cccn2c1N(C)C(=O)c1ccc(OC)cc1 | -2.06%
13 | CC(=O)c1c(OCC(=O)N(C)C2CCCCC2)ccc2c(C)cc(=O)oc12 | 9.58%
14 | Cc1cccc(N(C)C(=O)c2cc3c(=O)[nH]c4ccc(C)cc4c3s2)c1 | 2.59%
15 | Cc1cc(C(F)(F)F)c(C#N)c(SCC(=O)NC2CC2)n1 | 1.94%
16 | O=S(=O)(c1ccc(F)cc1)N1CCN(C(=S)NC2CCCC2)CC1 | 0.47%
17 | CC(c1nnc(SCC(=O)Nc2sccc2C#N)n1-c1ccc(Cl)cc1)N(C)C (stereo not drawn) | -0.06%
18 | O=S(=O)(c1ccccc1)c1nc(-c2ccccc2)oc1NCCCN1CCOCC1 | -3.13%
19 | COc1ccccc1NC(=O)C(CC(=O)O)Cc1cc(C)cc(C)c1 (stereo not drawn) | -0.4%
20 | COCCC(=O)Nc1ccc2c(c1)CN(C(=O)CCOC)CC2 | 2.39%
21 | COc1cccc2oc(CCc3ccccc3)cc(=O)c12 | 33.4% (active)
22 | O=C(/C=C/[C@H]1O[C@@H](n2ccc(=O)[nH]c2=O)[C@H](O)[C@@H]1O)NCc1ccccn1 | -1.68%
23 | CC(Oc1ccc(F)cc1)C(=O)N1CCN(c2ncccn2)CC1 (stereo not drawn) | 1.68%
24 | Cc1ccc2c(C)c(C(=O)N3CCC(N4CCC(C(=O)NC5CC5)CC4)CC3)oc2c1 | 1.31%
25 | CCc1ccccc1N1C(=O)C2C3CC(=O)C(c4ccccc43)C2C1=O (stereo not drawn) | 1.36%
26 | CCN(CC)CCNCc1ccc(OCc2ccc(Cl)nc2)c(OC)c1 | -0.85%

Row | SMILES | inhibition
27 | COc1ccc(C2CC(c3ccc(Cl)cc3Cl)Nc3nc(N)nn32)cc1OC (stereo not drawn) | 0.41%
28 | CN(Cc1ccc(C(F)(F)F)cc1)C(=O)[C@H]1O[C@@H](n2cnc3c(N)ncnc32)[C@H](O)[C@@H]1O | -0.98%
29 | COc1ccc(CNC(=O)C[C@H]2C[C@H](C(=O)N3CCOCC3)[C@@]3(C)c4[nH]c5cc(CCC(=O)N(C)C)ccc5c4CCN3C2=O)cc1OC | -3.63%
30 | Cc1noc(C)c1COC(=O)COc1ccc(-c2ccccc2)cc1 | -1.21%
31 | COc1ccc(-c2ccc3c(c2)[C@@H]2C[C@H](N(C)S(=O)(=O)c4ccccc4)[C@H]([C@H](C)O)C(=O)N2CC3)cc1 | 4.15%
32 | CC1(C)C2CC[C@]3(C)C(CC=C4[C@@H]5C[C@@](C)(CO)CC[C@]5(C(=O)O)CC[C@]43C)[C@@]2(C)CC[C@@H]1O (stereo partly drawn) | 0.29%
33 | CN(C)CCCO/N=C(\c1ccccc1)c1ccncc1 | -1.04%
34 | Brc1ccc(C2=CC(c3ccco3)n3ncnc3N2)cc1 (stereo not drawn) | 31.5% (active)
35 | CNC(=O)C[C@H]1C(=O)N(Cc2ccccc2)C[C@@H]1CSC | 3.42%
36 | COc1ccc(-c2cc(=O)oc3cc(OCC(=O)N[C@@H](Cc4c[nH]c5ccccc45)C(=O)O)ccc23)cc1 | 6.63%
37 | COc1ccc(/C=N/NC(=O)C(C)N(c2ccc(OC)cc2)S(C)(=O)=O)cc1 (stereo not drawn) | -1.16%
38 | COC(=O)c1ccc(CN2CCC(CO)(Cc3ccc(OC)cc3)CC2)cc1 | 8.41%
39 | CC(C)CN(C(=O)CSc1ncnc2sccc12)C1CCS(=O)(=O)C1 (stereo not drawn) | 2.25%
40 | Cc1[nH]n(-c2ccccc2)c(=O)c1CCOC(=O)c1ccc(C(F)(F)F)cc1 | -0.48%
41 | Cc1ccccc1N1C(=O)C(Oc2ccc(Cl)cc2)C1CNCC1CCCO1 (stereo not drawn) | -3.19%
42 | COc1ccc2cc(C(=O)C3CCCN(C(=O)c4sc(C)nc4C)C3)ccc2c1 (stereo not drawn) | 162% (active)
43 | Cc1cc(OCc2cc(C(=O)O)oc2C)c2c3c(c(=O)oc2c1)CCCC3 | 107% (active)
44 | COc1ccc(-n2cc(CN(C)Cc3n[nH]c(=O)[nH]3)c(-c3cccc(F)c3)n2)cc1 | 33.1% (active)
45 | CC(=O)c1cccc(NC(=O)C2CCCN(S(=O)(=O)c3cccc4nonc34)C2)c1 (stereo not drawn) | 5.88%
46 | CCOC(=O)c1c(C)oc2cc(Sc3ccccc3)c(O)c(O)c12 | -6.47%
47 | CCCC(O)(c1ccccc1)C(c1ccccc1)c1ccccn1 (stereo not drawn) | -3.41%
48 | CCOC(=O)c1cc(=O)c2ccc(OCc3ccccc3)cc2o1 | 2.55%
49 | COc1cc(/C=C/c2ccc(/C=C/c3cc(OC)c(OC)c(OC)c3)cc2)cc(OC)c1OC | 50.4% (active)
50 | COc1ccc(N(C(=O)c2snc(C(N)=O)c2N)C(C(=O)NC2CCCC2)c2ccc(C)o2)c(OC)c1 (stereo not drawn) | 2.34%
51 | COc1ccc(CCNC(=O)C(=O)NCC2OCCN2S(=O)(=O)c2ccc(OC)c(C)c2)cc1 (stereo not drawn) | -0.91%
52 | CCN(CC(=O)Nc1c(F)cccc1F)C(=O)c1ccc(-c2ccccc2)cc1 | 1%

Row | SMILES | inhibition
53 | CC/C(=N/Nc1ccccc1)c1cnnc(SC)n1 | 0.39%
54 | N#CCc1c[nH]c2ccc([N+](=O)[O-])cc12 | -4.4%
55 | COc1cc(C2C(C#N)=C(C)NC3=C2C(=O)CC(C)(C)C3)ccc1O (stereo not drawn) | 0.13%
56 | CCCc1nc2oc3c(OCC)ncnc3c2c2c1COC(C)(C)C2 | -1.08%
57 | COc1cccc(C(=O)OCc2cc(=O)oc3c(C)c(C)ccc23)c1OC | 2.59%
58 | C/C(=N\NC(=O)c1cc(-c2ccc(O)cc2)nc2ccccc12)c1cccnc1 | 0.88%
59 | CCN(CC)S(=O)(=O)c1ccc(N2CC(C(=O)NCc3cccnc3)CC2=O)cc1 (stereo not drawn) | 1.11%
60 | CCNC(=O)COC(=O)CCNC(=O)c1cccc(C)c1 | -2.08%
61 | CCSC1(SCC)N=C(N)C2(C#N)C(c3ccccc3)NC(C)=CC12C#N (stereo not drawn) | 4.9%
62 | CCOc1ccc(C(CC(=O)O)NC(=O)C23CC4CC(CC(C4)C2)C3)cc1OC (stereo not drawn) | -2.94%
63 | CC1COC2C(O1)N(S(C)(=O)=O)CCN2S(C)(=O)=O (stereo not drawn) | -0.44%
64 | O=C1c2ccccc2NC(c2ccccn2)N1NS(=O)(=O)c1ccccc1 (stereo not drawn) | 11.3%
65 | CSc1cccc(NC(=S)N(C(C)C)C(C)c2ccccn2)c1 (stereo not drawn) | 0.95%
66 | COc1cc2nc(N3CCN(C(=O)[C@@H]4CCCO4)CC3)nc(N)c2cc1OC | 95.4% (active)
67 | CCCCC(CC(C)O)c1n[nH]c(=S)n1-c1ccccc1 (stereo not drawn) | 2%
68 | c1ccc2c(NC3C4CC5CC(C4)CC3C5)nc(N3CCOCC3)nc2c1 (stereo not drawn) | 37.7% (active)
69 | CC1CC2=C(CC1/C=N/NC(N)=S)C(C)(C)CCC2 (stereo not drawn) | -2.62%
70 | COc1ccccc1NC(=O)CCC(=O)OC(C)C(=O)c1ccccc1 (stereo not drawn) | 2.76%
71 | COc1cc(CO)ccc1OCC(=O)Nc1cccc2ccccc12 | -1.87%
72 | O=S(=O)(c1ccc(Cl)cc1)c1nc(-c2ccccc2F)oc1NCCN1CCOCC1 | -1.99%
73 | Cc1c(OC(C)C(=O)N[C@@H](Cc2ccccc2)C(=O)O)ccc2c3c(c(=O)oc12)CCCC3 (stereo partly drawn) | 57.5% (active)
74 | COC(=O)CCNC(=O)c1ccc2[nH]c(C)c(C)c2c1 | 4.35%
75 | CCCCC1N2CC3([N+](=O)[O-])CN1CC([N+](=O)[O-])(C2)C3(C)C (stereo not drawn) | 2.82%
76 | COC(=O)c1ccc(C2C(Oc3ccccc3C)C(=O)N2CCc2ccc(OC)c(OC)c2)cc1 (stereo not drawn) | -0.68%
77 | Cc1cc(C)c2c(n1)nn1c(-n3ccnc3)cc(C)nc21 | 27.6% (active)
78 | Cc1cc(C(=O)OCC(=O)c2c(N)n(C)c(=O)n(C)c2=O)c(C)o1 | 0.07%

Row | SMILES | inhibition
79 | O=C(NCCN1CCN(Cc2ccccc2)CC1)c1cc2c(=O)[nH]c3ccccc3c2s1 | 47.8% (active)
80 | N#Cc1cccc(OC(=O)c2ccc3c(=O)n4c(nc3c2)CCC4)c1 | 1.39%
81 | Cc1ccc(CSCC(=O)N(C)CC(=O)Nc2ccc(C)cc2)cc1 | -2.58%
82 | CC1(C)CC(=O)c2c(n(S(=O)(=O)c3ccccc3)c3ccc(NS(=O)(=O)c4ccccc4)cc23)C1 | -1.63%
83 | O=C(COC(=O)c1ccc(Cl)nc1)NCc1ccc2c(c1)OCO2 | -2.36%
84 | CCc1nccn1CCC(=O)N1CCCC(N2CCN(c3ccccc3F)CC2)C1 (stereo not drawn) | -1.12%
85 | CCCCC(=O)Nc1ccc2c(c1)C(=O)NC2=O | 42.1% (active)
86 | CCN(CC)S(=O)(=O)c1ccc(-c2cn3ccc(C)cc3n2)cc1 | 140% (active)
87 | COc1ccc(C2(O)C(=O)Nc3ccccc32)cc1 (stereo not drawn) | 1.93%
88 | COc1ccc(OC)c(-c2c(=O)n(OCc3ccccc3Br)c3ccccc3[n+]2[O-])c1 | -1.19%
89 | C=CCOc1cccc(C2NC(=O)c3ccccc3O2)c1 (stereo not drawn) | 5.49%
90 | Cc1c(Cc2ccccc2)c(=O)oc2cc(OCC(N)=O)ccc12 | 65.5% (active)
91 | CCCCn1c(-c2cccc(C)c2)nc2cc3[nH]c(=O)c(C(C)C)nc3cc21 | 87.6% (active)
92 | O=c1[nH]c2ccccc2n2c(-c3ccccc3)nnc12 | 4.09%
93 | Cc1cc(C)cc(NC(=O)C(OC(=O)c2ccc(O)cc2)c2ccccc2)c1 (stereo not drawn) | 2.39%
94 | OCC[C@H]1C[C@@H](O)[C@H](O)[C@]2(OCCCc3ccccc32)O1 | 2.25%
95 | O=C(NNC(=O)c1cc(-c2ccccc2Cl)nc2ccccc12)c1csc(N2CCOCC2)n1 | 1.04%
96 | COc1ccc(C2CC(c3cccs3)=NN2c2ccc(F)cc2)cc1OC (stereo not drawn) | 27.2% (active)
97 | COCc1cc(=O)[nH]c(SC)n1 | 2.44%
98 | COc1ccc(-c2cc(C)nc3nc(N)nn23)cc1 | 124% (active)
99 | Cc1cc(=O)n2[nH]c(-c3cccc(Cl)c3)cc2n1 | 32.4% (active)
100 | CC1CCN(C(=O)Cn2cc(C(=O)c3ccco3)c3ccccc32)CC1 | -0.4%
101 | COC(=O)c1ccccc1NC(=O)CN(Cc1ccccc1)S(C)(=O)=O | 5.21%
102 | O=C(c1ccc(Cl)s1)N(Cc1nnc(-c2ccccc2Cl)o1)C1CC1 | -1.65%
103 | O=C(NCc1cccnc1)c1cc(S(=O)(=O)N2CCOCC2)c(Cl)cc1Cl | -0.2%
